From PubChem
Marburg entry inh: Marburg virus entry inhibition; Marburg virus pseudotyped entry inhibition, cell reporter; Potency, µM (series often up to 37.8 µM), for the others: at the highest dose activity change, negative = inhibition, actives largely listed as inhibitors; actives 1.8% (n = 300,000); calls by dose curve; tested in HEK293 cells; also: potency is read from the fitted curve at half-maximal effect; % is scaled to controls: 0 for no effect and ±100 for the full control effect
HCMV antiviral: blocks human cytomegalovirus replication | HFF cells, HCMV-luciferase reporter, 72 h; active compounds read low | activity change, negative = inhibition, % at 57.5 µM | actives 4.5% (n = 410,000); in the data active = activity change below about -60%; inconclusive = no clear call, values can overlap the other calls; inactive = above about -39%; also: % is scaled to controls: 0 for no effect and ±100 for the full control effect
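Two compound doses tested in HFFs infected with HCMV-luciferase, MOI 1 PFU/cell, 72 h at 37C. Lysate luminescence read with OneGlo; data normalized against buffer-only and 10uM Salinomycin inhibitor controls.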
LASV entry inh: blocks Lassa virus binding to or entry into cells. Lassa virus pseudotype entry inhibition, cell reporter. Potency, µM (highest dose often 37.9 µM), without a hit: at the top dose activity change, negative = inhibition, hits mostly inhibitors. actives 1.2% (n = 300,000); calls by dose curve; tested in HEK293 cells; also: potency is read from the fitted curve at half-maximal effect; % is scaled to controls: 0 for no effect and ±100 for the full control effect; nearly all actives have a fitted effect of over 50% in size
SARS PLP yeast: blocks SARS-CoV papain-like protease in a yeast assay | Potency, µM (highest dose often 32.9 µM), without a hit: top-dose activity, positive = growth rescue, most hits filed as activators | actives 0.19% (n = 330,000) | AID 485353 | S. cerevisiae expressing SARS-CoV PLpro, growth rescue; calls by dose curve; also: potency is read from the fitted curve at half-maximal effect; 0% is about no effect; nearly all actives have a fitted effect of over 55% in size
HCV inh: inhibitors of hepatitis C virus infection. Huh7.5.1 HCVcc-Cre infection, luciferase reporter, 44 h. Potency, µM (titrated, usually from 41.8 µM), for the others: at the top dose activity change, negative = inhibition, usual class: inhibitors. actives 3.4% (n = 340,000). AID 651820; active = well fitted inhibition curve with a large enough effect; inconclusive = small, poorly fitted or top-dose-only effect, or another doubt; inactive = no such curve, though single readings can be large or run the other way; also: potency is read from the fitted curve at half-maximal effect; % is scaled to controls: 0 for no effect and ±100 for the full control effect
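Whole-lifecycle infectious HCVcc-Cre system; cells 1,000/well, compound then virus (~0.5 moi) added 4 h after plating, 44 h culture. Luciferase read 15 sec following 15 min substrate incubation, room temp.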
FMDV inh: blocks foot and mouth disease virus | FMDV antiviral cell-based qHTS | AID 1159524 | actives 1.2% (n = 410,000) | Potency, µM (top dose mostly 57.9 µM), without a hit: at the top dose activity change, negative = inhibition, actives largely listed as inhibitors; calls by dose curve; tested in HEK293T cells; also: read-out not given here; potency is read from the fitted curve at half-maximal effect; % is scaled to controls: 0 for no effect and ±100 for the full control effect; nearly all actives have a fitted effect of over 45% in size
An asterisk follows results filed as active; ? = inconclusive; . = not tested or not shown; ! = not active in a repeat; [ ] = remark or other dose. Rows were chosen to be rich in hits. Some 8% of all compounds tested hit in one or more screens of this group.

SMILES	Marburg entry inh	HCMV antiviral	LASV entry inh	SARS PLP yeast	HCV inh	FMDV inh
Cc1ccc(NS(=O)(=O)c2ccc3c(c2)oc(=O)n3C)cc1	?	-63*	-8%	-1%	-7%	9%
COc1ccc(/C=C/c2c(-c3ccc(OC)cc3)sc3cc(OC)c(OC)cc23)cc1	.	-10	.	-1%	2.5µM*	-30%
Cc1cc(C)n2nc(SCC(=O)c3cc(C)n(CC4CCCO4)c3C)nc2n1 (centres undefined)	15%[46.1 µM]	-70*	-27%	2%	?	?
CCCCOc1ccc(S(=O)(=O)Nc2cc(OC)ccc2OC)cc1	?	?	-27%	.	10µM*	.
O=C(Nc1ccc(OCC(=O)N2CCOCC2)cc1)c1ccccc1F	-30%[46.1 µM]	-27	?	1%	2%	-12%
COc1ccc(NS(=O)(=O)c2ccc3[nH]c(=O)ccc3c2)cc1OC	.	32	-5%[46.1 µM]	.	.	-11%
COc1ccccc1C(=O)N(CCC1CCCN1C)c1nc2ccccc2s1 (centres undefined)	?	-77*	?	-1%	9%	?
Cc1cc(-n2c(C)cc(C(=O)CSc3nncn3C)c2C)no1	11%[46.1 µM]	-24	-7%[46.1 µM]	-24%	?	15%
O=C(NCCCCCCNC(=O)c1ccccc1O)c1ccccc1O	?	-79*	20%	0%	10µM*	?
CC(=O)c1cccc(-c2ccnc3c2CC(C(=O)NCc2ccc(F)c(F)c2)O3)c1 (centres undefined)	.	29	.	.	.	-11%
Cc1ccc2cc3cc(C(=O)NCCCN4CCCCCC4)oc3nc2c1	-3%[46.1 µM]	27	-1%	-1%	?	-12%
CCC(=Nc1ccc(OC)cc1OC)c1c(O)n(C)c(=O)n(C)c1=O	?	-25	-17%	1%	?	32µM*
COCCn1c(CCC(=O)Nc2ccc(C)c(Cl)c2)nc2cccnc21	3%[46.1 µM]	-11	9%[46.1 µM]	.	.	-24%
CCOC(=O)c1sc2ncnc(NCC(c3cccs3)N(C)C)c2c1C (centres undefined)	?	-16	16%	1%	10µM*	4%
CC(=O)c1ccc(NS(=O)(=O)c2cc(-c3cc(C)no3)ccc2C)cc1	.	-2	3%[46.1 µM]	.	.	66%
O=[N+]([O-])c1cc(C(F)(F)F)ccc1NCCCCNS(=O)(=O)c1ccc(Cl)cc1	?	-73*	-13%	8%	?	?
Cc1ccc(N(CC(=O)NC2CC3CCC2C3)S(C)(=O)=O)cc1C (centres undefined)	0%	17	?	-11%	13%	-7%
c1ccc(CNc2c3ccccc3nc3ccccc23)cc1	.	-100*	.	-2%	?	-19%
Oc1[nH]c2ccc(Br)cc2c1N=NC(=S)Nc1ccc(F)cc1	?	-14	?	-1%	?	25%
Cc1cc2cc(CNC(=S)Nc3ccc(OC(F)(F)F)cc3)ccc2[nH]1	-20%	-75*	-21%	3%	-27%[8.37 µM]	-6%
CCOC(=O)c1ccc(NC(=O)c2sc3ccccc3c2Cl)cc1	.	114	23%[46.1 µM]	.	.	37%
Cc1ccc(Cl)cc1N1CCN(C(=O)c2cc3c(=O)[nH]c4ccccc4c3n2C)CC1	5.6µM*!	-95*	?	7%	8.9µM*!	7.9µM*
COc1ccc(C2CC(c3ccc(Cl)cc3)=NN2C(=O)c2cccc([N+](=O)[O-])c2)cc1 (centres undefined)	-12%	-29	?	13%	-2%	1%
Cc1cc(C)cc(NC(=O)c2cnn(-c3ccc(C)c(C)c3)c2C2CCNCC2)c1	.	-93*	?	.	.	-17%
COCCCNC(=O)CSc1nc(-c2ccc(OC)cc2)[nH]c1-c1ccc(OC)cc1	4%[46.1 µM]	-112*	6%[46.1 µM]	.	.	-7%
SMILES	Marburg entry inh	HCMV antiviral	LASV entry inh	SARS PLP yeast	HCV inh	FMDV inh
c1ccc(-c2c(-c3ccccc3)n(Cc3ccco3)c3ncnc(NCCCn4ccnc4)c23)cc1	?	.	?	-39%	?	?
CC(=O)Oc1ccc(-c2csc(Nc3ccc(Cl)cn3)n2)cc1	.	-8	.	?	11µM*	23%
CC(=O)N1c2ccc(S(=O)(=O)N3CCC(C(=O)Nc4ccccn4)CC3)cc2CC1C (centres undefined)	.	?	.	2%	?	-28%
CCOC(=O)c1ccc(NC(=O)Nc2ccc(OC)c(OC)c2)cc1	4%	?	0%	-6%	25µM*	-13%
COc1ccc(N(C(=O)COc2c(C)cccc2C)S(=O)(=O)c2ccc(Cl)cc2)cc1	.	-10	?	.	.	-21%
Nc1ncnc(NCc2ccc(F)cc2)c1[N+](=O)[O-]	3%[46.1 µM]	-72*	0%	-1%	5%	-8%
Cc1ccc(CNC(=O)Nc2nnc([C@@H]3C[C@H](O)[C@@H](CO)O3)s2)cc1	.	0	.	.	.	-13%
CC(C)(C)c1ccc(C(=O)NC(=S)Nc2sc3c(c2C#N)CCC3)cc1	?	-38	?	18%	?	-25%
COc1ccc(C2CC(c3cccs3)=NN2C(=O)c2ccccc2)cc1OC (centres undefined)	1%	-5	-9%	5%	-13%	-19%
COc1ccc(NC(=O)CSc2nc3ccccc3n2CC(=O)N2CCCC(C)C2)cc1 (centres undefined)	.	-15	-20%[46.1 µM]	.	.	-6%
COc1ccc(C)cc1NC(=O)c1ccc2c(c1)nnn2C1CCCC1	.	?	1%[46.1 µM]	.	.	-21%
COc1cc2c(C(=O)N3CCN(c4cccc(C)c4)C(C)C3)cn(CC(C)C)c(=O)c2cc1OC (centres undefined)	?	9	?	.	.	-18%
COc1ccc(C(=O)NC(=S)Nc2ccccc2N2CCCCC2)cc1[N+](=O)[O-]	?	-11	?	4%	13µM*	?
Cc1nc2ccccc2c(=O)n1NC(=O)c1ccccc1F	.	52	.	-2%	-3%	-18%
Cc1ccc(OCCn2cc(C(=O)C3CCCCC3)c3ccccc32)cc1	-13%[46.1 µM]	-101*	?	.	.	-15%
O=C(/C=C/c1ccccc1)N1CCN(S(=O)(=O)c2ccc(F)cc2)CC1	?	-12	5%	0%	12%	-19%
O=C(CN1C(=O)COc2ccc(S(=O)(=O)N3CCOCC3)cc21)N1CCN(c2ccc(F)cc2)CC1	6%[46.1 µM]	11	0%[46.1 µM]	.	.	-7%
Cc1ccc(Nc2cc(C)nc3nncn23)c(C)c1	0%[46.1 µM]	2	2%[46.1 µM]	.	.	-9%
O=C(Cc1ccccc1)N/N=C/c1ccc(-c2ccc([N+](=O)[O-])cc2)o1	5%	-61*	-24%	-3%	-4%	-1%
Cc1ccc(N(CC(=O)NCCc2ccc(F)cc2)S(=O)(=O)c2ccc(Cl)c([N+](=O)[O-])c2)c(C)c1	?	-1	23µM*	-6%	10µM*	?
CN(c1ccccc1)c1nc(N)c([N+](=O)[O-])c(Nc2ccc(F)cc2)n1	.	-15	.	0%	?	-15%
CCOC(=O)Nc1ccc2c(c1)N(C(=O)CN(CC)CC)c1ccccc1CC2	0%	10	5%	3%	-6%	-18%
O=C(CCCN1C(=O)/C(=C\c2cccs2)SC1=S)Nc1ccccn1	-11%[46.1 µM]	-97*	-28%	-4%	25µM*	4%
N#Cc1cc2c(nc1SCC(O)CS(=O)(=O)Cc1ccc(Cl)cc1)CCCC2 (centres undefined)	-14%	-64*	-33%	3%	?	.
Cc1ccc2c(c1)N(C(=O)CCC(=O)NCCN1CCOCC1)CC(C)O2 (centres undefined)	.	19	.	2%	10%	-23%
COc1ccc(C(CCNC(C)c2ccccc2)c2ccc(F)cc2)cc1 (centres undefined)	?	?	?	10%	?	31%
COc1ccc(S(=O)(=O)N2CCN(Cc3ccc4c(c3)OCO4)CC2)cc1C	.	-8	17%[46.1 µM]	.	.	29%
